# Test results: the supplement of paper PMC10105736
# Unmarked numbers belong to inactive results.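 Rule for the calls: active = MAPPIT score above the 99th percentile of random reference set scores in the same batch; inactive = at or below it.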
# B1: betaTub85D (protein)
# chain: MREIVHIQAGQCGNQIGGKFWEVISDEHCIDATGTYYGDSDLQLERINVYYNEATGAKYVPRAILVDLEPGTMDSVRSGAFGQIFRPDNFVFGQSGAGNNWAKGHYTEGAELVDSVLDVVRKESEGCDCLQGFQLTHSLGGGTGSGMGTLLISKIREEYPDRIMNTFSVVPSPKVSDTVVEPYNATLSVHQLVENTDETYCIDNEALYDICFRTLKLTTPTYGDLNHLVSATMSGVTTCLRFPGQLNADLRKLAVNMVPFPRLHFFMPGFAPLTSRGSQQYRALTVPELTQQMFDAKNMMAACDPRHGRYLTVAAIFRGRMSMKEVDEQMLNIQNKNSSFFVEWIPNNCKTAVCDIPPRGLKMSATFIGNSTAIQELFKRVSEQFTAMFRRKAFLHWYTGEGMDEMEFTEAESNMNDLVSEYQQYQEATADEEGEFDEDEEGGGDE
# B2: Nup62 (protein)
# chain: MVFQLPTTTAAPTGGATSSFSFGLSTGTPAAAPASGAATTAPATKTTFSFGTPAPTAGIGGGDADNSKAQAPPAFGFGLGSGTASAPLTLGTQAAANPASTTSATATGTSAAPPAFGGFTAQPAASVVPTIATSAPNTAATTTGLLGGSGLGAPKTTAAASTTLTAAPSAIASTQGAAPAPTLSTGGAFANLTTETKTTDSSAVSTASQLSYHQLEEHINKWTLEFEEQEKVFTEQATQINAWDKLLISNNGKIVELNDAVKKVKTDQQVLDQELEFIATQQKELEDSLGPLEKEFVNLPRVDMERSQTYLMVENLDTQLKQMSEDLKEIIDNLNEANKGQDTTDPIIQIGKILNAHMNSLQWIESQSTNISKKLEDIGKIQDSQKRDIFRAPF
# B3: Iru (protein)
# chain: MAEAMVVEDRPAEAKRFFCHMCNVEINIPNSDFTCPLCANGFVEELPANAPEMDSSTAGASGSARSGSSGSGSSGSHDTLSRGSSSSGSQVNVESLRNDIVSLLNMRNVPNLEITIEPNRRHSNVLHLGGFGGPSGSDSARGLTAGGRVRPANLDRLDNVLFDFLQSLPLAGATAEIVTGPGGGGVGGGGNSHMFFMGNPGDYAWGREGLDTIVTQMLNQMETSGPPPLSAQRINEIPNVQINAEEVNRKIQCSICWDDFKIDETVRKLPCSHLYHENCIVPWLNLHSTCPICRKSLADDGNDADDEFVMLDAFGPEMAADGSNSERRSASTATGTDNPSPANNPSQAAAEGGRTRPDANPAQAARNNIFTFDDDNMFLD
# B4: tos (protein)
# chain: MGITGLIPFVGKASSQLHLKDIRGSTVAVDTYCWLHKGVFGCAEKLARGEDTDVYIQYCLKYVNMLLSYDIKPILVFDGQHLPAKALTEKRRRDSRKQSKERAAELLRLGRIEEARSHMRRCVDVTHDMALRLIRECRSRNVDCIVAPYEADAQMAWLNRADVAQYIITEDSDLTLFGAKNIIFKLDLNGSGLLVEAEKLHLAMGCTEEKYHFDKFRRMCILSGCDYLDSLPGIGLAKACKFILKTEQEDMRIALKKIPSYLNMRNLEVDDDYIENFMKAEATFRHMFIYNPLERRMQRLCALEDYETDERYCSNAGTLLEDSEQALHLALGNLNPFSMKRLDSWTPEKAWPTPKNVKRSKHKSIWQTNFQSENTHTPKKENPCALFFKKVDFVGKTLNEEIEANQRLEQAKQTEAELFNMYSFKAKRRRSPSREDSVDQERTPPPSPVHKSRHNPFAKERTGEEANQRSPVVCENASLLRLLSPKKASPLDGEAGVKKVDSLKRSIFAKEQVQIRSRFFATQDEQTRLQREHLRDTENDDMDEQKLSSHSGHKKLRLVCKDIPGKNPIRQRCSSQISDGETDTDTTASSLLESQDKGVPSPLESQEDLNNSQPQIPTEGNTNSTTIRIKSLDLLLENSPEPTQESDRNNNDAIILLSDDSCSSDQRASSTSSSSQQRQNFLPTSKRRVGLSKPSTAKKGTPKSRTNGKLGAVSQNQTKLSMFGFQTKPVLK
# B5: Ubc4 (protein)
# chain: MANMAVSRIKREFKEVMRSEEIVQCSIKIELVNDSWTELRGEIAGPPDTPYEGGKFVLEIKVPETYPFNPPKVRFITRIWHPNISSVTGAICLDILKDNWAAAMTLRTVLLSLQALLAAAEPDDPQDAVVAYQFKDKYDLFLLTAKHWTNAYAGGPHTFPDCDSKIQRLRDMGIDEHEARAVLSKENWNLEKATEGLFS
# B6: MCU (protein)
# chain: MSRNRAAMVSAFRLFLRPATTTTHRSLALRLAPGTTFALHLRPCHELQQHRSFASTAEDGETDKHKKPTTGEDIYVEYVNGMPHMTVRLPSRNELCQFALKPISHNVGDLLAMLRAEDRGIDRAAVINKHGVRIASSCTIESLLDDSFSIQINNRTLDVNPPKRDKVTLESMDKVGDVRKVIAQLYEAFNVGEYQLEKSNQLAKELETLRYELEPLEEKKLELSKKAARRTNFMTWMGLGLMSVQFGILARLTWWEYSWDIMEPVTYFVTYGTTMAMYAYYCVTKREYMMEDVKNREFSLSLYRNAKKVQFDVEHYNELKRKSAELEYNLRRINDPLNMQLPSHLVRTQENTPPTLTEEKAERKYT
# B7: hth (protein)
# chain: MAQPRYDDGLHGYGMDSGAAAAAMYDPHAGHRPPGLQGLPSHHSPHMTHAAAAAATVGMHGYHSGAGGHGTPSHVSPVGNHLMGAIPEVHKRDKDAIYEHPLFPLLALIFEKCELATCTPREPGVQGGDVCSSESFNEDIAMFSKQIRSQKPYYTADPEVDSLMVQAIQVLRFHLLELEKVHELCDNFCHRYISCLKGKMPIDLVIDERDTTKPPELGSANGEGRSNADSTSHTDGASTPDVRPPSSSLSYGGAMNDDARSPGAGSTPGPLSQQPPALDTSDPDGKFLSSLNPSELTYDGRWCRREWSSPADARNADASRRLYSSVFLGSPDNFGTSASGDASNASIGSGEGTGEEDDDASGKKNQKKRGIFPKVATNILRAWLFQHLTHPYPSEDQKKQLAQDTGLTILQVNNWFINARRRIVQPMIDQSNRAVYTPHPGPSGYGHDAMGYMMDSQAHMMHRPPGDPGFHQGYPHYPPAEYYGQHL
# B8: RpS21 (protein)
# chain: MENDAGENVDLYVPRKCSASNRIIHAKDHASVQLSIVDVDPETGRQTDGSKTYAICGEIRRMGESDDCIVRLAKKDGIITKNF
# B9: Cog6 (protein)
# chain: MSSTQEKPEELDRIQKRVNKILEARLESDKDTLDALSGLSTFFTENTLQNRRNLRSQIEHRSVGINENFLKAFRQVKLSLDAVCEDLDTMATSVETMKSDLETSKALTKDLIKQTNTMQRERDRLEVHKQIAQAFLARFQLSGAEHQLLYGAAKDAPIVADFFRVLDRVQSIHADCRLLMQCGYQTAAIDIMEEMTLHQEGALERLYRWTQNHCRSLENNEIGPLIVEAMSRLQDRPVLFKYVIDEYAIARRAVLVRQFIEALTEGGPGGNPKPIELHAHDPKRYIGDMFAWLHQSIPTEKENLSLLFKKCDKQDISDQLQNALGYIADGVCHPLKVRVETILQAEKDTIVLFTISNLLRFYQQIMRQVVQGGSLEECLVELQKSSEQIYLGALAAQVRSVLQRPSGGSGLALEPPQRDLVPPPSVARLLNMLKEILSVATMVDGRQADITKIVSCVIDPLLQSVQESAAHLPTVDMGVYLLNCLHHMQSSLAVYEYMDERVERLQAQSDAQLDTLTSEQASSLVANLNLGPIYAILQSNQSKIETNLLKIFMSKMDAFLELPDVLLLPQVQLIMSSSHRAAVQKRSFNVIVAIYKQIYERVHDPANGFEQPEQLLHRTPEQVAHILTST
# B10: Cyp4d2 (protein)
# chain: MLGVVGVLLLVAFATLLLWDFLWRRRGNGILPGPRPLPFLGNLLMYRGLDPEQIMDFVKKNQRKYGRLYRVWILHQLAVFSTDPRDIEFVLSSQQHITKNNLYKLLNCWLGDGLLMSTGRKWHGRRKIITPTFHFKILEQFVEIFDQQSAVMVEQLQSRADGKTPINIFPVICLTALDIIAETAMGTKINAQKNPNLPYVQAVNDVTNILIKRFIHAWQRVDWIFRLTQPTEAKRQDKAIKVMHDFTENIIRERRETLVNNSKETTPEEEVNFLGQKRRMALLDVLLQSTIDGAPLSDEDIREEVDTFMFEGHDTTTSAISFCLYEISRHPEVQQRLQQEIRDVLGEDRKSPVTLRDLGELKFMENVIKESLRLHPPVPMIGRWFAEDVEIRGKHIPAGTNFTMGIFVLLRDPEYFESPDEFRPERFDADVPQIHPYAYIPFSAGPRNCIGQKFAMLEMKSTVSKLLRHFELLPLGPEPRHSMNIVLRSANGVHLGLKPRA
# B11: Mob2 (protein)
# chain: MNWAISNLTGGNRVSRAILVRYSSVPLADATNDGSSTAPQTPTASTPRPSSSHSSLSSTFAATFLHASSRHIPGRAVPRQNANGQNGGKGNASGAGGGAGGGGAGGASGGTGGTGAQAAGQLSLPLDVEETVTCFCRKARRKERDGDQNSTDTKLYLEESVLERKLPEADLKALVDLPAGLDYNEWLASHTLALFEHVNLVYGTISEFCTQSGCADMTGPGNRTYLWFDEKGKKTRVAAPQYIDYVMTFTQKTVSDESIFPTKYANEFPGSFESIARKILRLQFHVIAHLYAAHFREIALLGLHTHLNLTFAHLTALHRRFNLIDEKETDVLRDLEVALRLTDDTGGCQDATSTTSSVHDHSHSGDLQHQSLQQQQQHHNSSSNSTSSAEAFHVNSQSNNGSTSASASVSLIDGDAVAPPICTQPEAGAGCKPAGSSGLLGGILGDLTSGEFGDTTRYCTSAVPQAAAAAGAGVGGTAIGATDAAALNNGAGALHLNFSNNNNNNHNLNHHHHHHHHHGHHGHHHAAQQQQQHSGLIQCNAAGGGGNATGVATGGATAAASSTTTA
# B12: unk (protein)
# chain: MLANETNKLLLSSQQEKPNHYTYLKEFRVEQCQSFLQHKCNQHRPFVCFNWHFQNQRRRRPVRKRDGTFNYSADNYCTKYDETTGICPEGDECPYLHRTAGDTERRYHLRYYKTCMCVHDTDSRGYCVKNGLHCAFAHGMQDQRPPVYDIKELETLQNAESTLDSTNALNALDKERNLMNEDPKWQDTNYVLANYKTEPCKRPPRLCRQGYACPQYHNSKDKRRSPRKYKYRSTPCPNVKHGEEWGEPGNCEAGDNCQYCHTRTEQQFHPEIYKSTKCNDVQQAGYCPRSVFCAFAHVEPCSMDDPRENSLSASLANTSLLTRSSAPINIPNTTLSNSINDFNSGSFAVNIPSSSLTYSPTNHANLFNVDAFNYGGSNKLSNSLSATQNDSSLFFPSRIISPGFGDGLSISPSVRISELNTIRDDINSSSVGNSLFENTLNTAKNAFSLQSLQSQNNSDLGRITNELLTKNAQIHKLNGRFEDMACKLKIAELHRDKAKQEAQEWKERYDLAQIQLNLPAELRDLSIQKLKQLQSKLRTDLEEVDKVLYLENAKKCMKCEENNRTVTLEPCNHLSICNTCAESVTECPYCQVPVITTHT
# B13: MED4 (protein)
# chain: MSFHLSTKERLLLLIDDIEMIAKELIEQAHQKISSTELVDLLDLLVAKDEEFRKMLELAEEQAKVEEAMDQLRAKVEVHDREIQKLQKSLKDAELILSTAIFQARQKLASINQANKRPVSSEELIKYAHRISSANAVSAPLTWCIGDLRRPYPTDIEMRNGLLGKSEQNINGGTVTHQNSGMPSEQQRTLSGSAGSGSGSGAGGEVPNAFQNQFNWNLGELHMTMGASGNTVALETRAQDDVEVMSTDSSSSSSSDSQ
# Columns and labels:
# Experiment in all cases: MAPPIT interaction score (arbitrary units); higher = stronger binary interaction signal, active = hit call of the paper
# CG34328 = conditions: MAPPIT configuration: N-C; pair source set: screen_3
# CG32809 = conditions: MAPPIT configuration: N-N; pair source set: Curagen_low_conf
# RhoGAP92B = conditions: MAPPIT configuration: N-N; pair source set: Curagen_low_conf
# CG3473 = conditions: MAPPIT configuration: N-N; pair source set: screen_2
# Ubc2 = conditions: MAPPIT configuration: N-N; pair source set: screen_2
# CG3557 = conditions: MAPPIT configuration: N-N; pair source set: Curagen_low_conf
# Mst84Db = conditions: MAPPIT configuration: N-N; pair source set: Curagen_low_conf
# CG3356 = conditions: MAPPIT configuration: N-N; pair source set: Lit-BS-16
# sinah = conditions: MAPPIT configuration: N-N; pair source set: screen_1
# CG34345 = conditions: pair source set: RRS
# CG32425 = conditions: MAPPIT configuration: N-C; pair source set: screen_3
# CG5327 = conditions: MAPPIT configuration: N-C; pair source set: screen_3
# CG33514 = conditions: MAPPIT configuration: N-N; pair source set: DPIM
# cv = conditions: MAPPIT configuration: N-N; pair source set: DPIM
# dah = conditions: MAPPIT configuration: N-N; pair source set: DPIM
# CG3457 = conditions: MAPPIT configuration: N-N; pair source set: Finley_Y2H
# CG34149 = conditions: MAPPIT configuration: N-C; pair source set: RRS
# CG34168 = conditions: MAPPIT configuration: N-N; pair source set: Curagen_high_conf
# CG32846 = conditions: MAPPIT configuration: N-N; pair source set: screen_1
# Git = conditions: MAPPIT configuration: N-N; pair source set: screen_2
# Mst87F = conditions: MAPPIT configuration: N-N; pair source set: screen_2
# CG3517 = conditions: MAPPIT configuration: N-N; pair source set: Finley_Y2H
# 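Note: HEK293T cells with Epo stimulation, STAT-responsive firefly luciferase reporter, fold induction versus unstimulated cells divided by the larger fold induction of two negative controls lacking either bait or prey.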
binder,measurement,setting,value
B1,MAPPIT interaction score,CG34328,4.11 (active)
B2,MAPPIT interaction score,CG32809,2.19
same,MAPPIT interaction score,RhoGAP92B,0.00556
B3,MAPPIT interaction score,CG3473,0.831
same,MAPPIT interaction score,Ubc2,0.234
B4,MAPPIT interaction score,CG3557,0.0573
same,MAPPIT interaction score,Mst84Db,-0.0214
B5,MAPPIT interaction score,CG3356,0.159
same,MAPPIT interaction score,sinah,2.14
B6,MAPPIT interaction score,CG34345; MAPPIT configuration: N-C,0.433
same,MAPPIT interaction score,CG34345; MAPPIT configuration: N-N,0.157
B7,MAPPIT interaction score,CG32425,3.41
same,MAPPIT interaction score,CG5327,3.17
B8,MAPPIT interaction score,CG33514,0.423
same,MAPPIT interaction score,cv,-0.17
same,MAPPIT interaction score,dah,-0.359
B9,MAPPIT interaction score,CG3457,0.308
B10,MAPPIT interaction score,CG34149,-1.31
B11,MAPPIT interaction score,CG34168,0.212
B12,MAPPIT interaction score,CG32846,-2.23
same,MAPPIT interaction score,Git,1.05
same,MAPPIT interaction score,Mst87F,0.54
B13,MAPPIT interaction score,CG3517,1.9
